{"source": "PubChem BioAssay", "note": "Unmarked numbers belong to inactive results. Active and inactive are the calls of the source.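 How the source made its calls, unless noted: active means mean inhibition above 46.5%, the solvent-only control mean plus 3 SD; inactive means the rest.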", "data": [{"system": "transactivating tegument protein VP16 (Human herpesvirus 1)", "assay": "VP16 transactivation reporter inhibitors, counter-screen for SRC2 inhibitor project, cell-based, luminescence, single concentration (AID 652007; in the data active means inhibition above about 36%)", "details": "cell-based VP16 transactivation luciferase reporter, at 8.9 µM, stronger effect = higher value", "values": [{"smiles": "COc1ccc2ccc(O)c(CN3CCN(S(=O)(=O)c4cccc(C(F)(F)F)c4)CC3)c2c1", "inhibition": "6.66%"}, {"smiles": "CCC(NC(=O)CCc1c(C)c2cc3c4c(oc3cc2oc1=O)CCCC4)C(=O)O", "note": "(stereo not drawn)", "inhibition": "38.3% (active)"}, {"smiles": "COc1ccc(-c2nnn(CC(=O)N(Cc3cccs3)C(C)C(=O)NCCC(C)C)n2)cc1OC", "note": "(stereo not drawn)", "inhibition": "-10.9%"}, {"smiles": "Cc1c(CCC(=O)N[C@@H](CCCNC(N)=O)C(=O)O)c(=O)oc2cc3oc4c(c3cc12)CCCC4", "inhibition": "47.2% (active)"}, {"smiles": "N#Cc1ccc(-c2ccc(OCC(=O)Nc3cccnc3)cc2)cc1", "inhibition": "-9.35%"}, {"smiles": "COc1ccc(-c2ncncc2-c2csc(C)n2)c(O)c1", "inhibition": "-10.8%"}, {"smiles": "Cc1cccc(C(=O)N2CCC(Cc3ccccc3)CC2)c1[N+](=O)[O-]", "inhibition": "14.4%"}, {"smiles": "Oc1ccc(N=Nc2ccc3c(c2)OCCO3)c2ncccc12", "inhibition": "-13.1%"}, {"smiles": "COc1cccc(C(=O)c2sc(NC(C)C)nc2N)c1", "inhibition": "6.6%"}, {"smiles": "CCOC(=O)CCC(=O)c1c(C)oc2ccc(OC)cc12", "inhibition": "6.24%"}, {"smiles": "NC(=O)CC(NC(=O)c1ccc(Br)cc1)c1ccc(N2CCCCCC2)c([N+](=O)[O-])c1", "note": "(stereo not drawn)", "inhibition": "9.13%"}, {"smiles": "Cc1cc(Br)ccc1NC(=O)CN(C)C(=O)C1CCN(c2ncnc3sc(C)c(C)c23)CC1", "inhibition": "12.9%"}, {"smiles": "Cc1ccc(-n2c(C)c([N+](=O)[O-])c3ccc(O)cc32)cc1", "inhibition": "2.28%"}, {"smiles": "CC(C)(C)c1ccc(-c2noc(CCC(=O)NCC3CCCO3)n2)cc1", "note": "(stereo not drawn)", "inhibition": "42.1% (active)"}, {"smiles": "CCn1c(Cl)c(C=O)s/c1=N\\S(=O)(=O)c1ccccc1", "inhibition": "59.6% (active)"}, {"smiles": "O=S(=O)(C/C(=C/CO)S(=O)(=O)c1ccccc1)c1ccccc1", "inhibition": "79.3% (active)"}, {"smiles": "CCCCC(NC(=O)CCc1c(C)c2cc3c4c(oc3c(C)c2oc1=O)CCCC4)C(=O)O", "note": "(stereo not drawn)", "inhibition": "31.6%"}, {"smiles": "Cc1ccc(-c2noc(CCCC(=O)NC3CCCC3)n2)cc1", "inhibition": "20.1%"}, {"smiles": "CCOC(=O)Cc1csc(N/N=C/c2ccc(C(F)(F)F)cc2)n1", "inhibition": "-7.46%"}, {"smiles": "COc1cc(OC)cc(C(=O)NCC2CCN(C(=O)C(=O)c3cccs3)CC2)c1", "inhibition": "18.9%"}, {"smiles": "Cc1ccc(CS(=O)(=O)c2ncc(Cl)c(C(=O)Nc3nnc(C(C)C)s3)n2)cc1", "inhibition": "27.3%"}, {"smiles": "Cc1ccc(C(=O)NCc2cccc(C(F)(F)F)c2)cc1S(=O)(=O)N1CCCCC1", "inhibition": "-7.82%"}, {"smiles": "CC(=O)Nc1ccc(NC(=O)c2cc(=O)c3ccccc3o2)cc1", "inhibition": "-12.5%"}, {"smiles": "CN1Cc2sc(NC(=S)NC(=O)c3ccccc3)c(C#N)c2CC1(C)C", "inhibition": "20.5%"}]}, {"biological_target": "Nuclear receptor coactivator 2 (Homo sapiens) (UniProt Q15596)", "sequence (Q15596 whole entry, looked up, the tested form may be a part)": "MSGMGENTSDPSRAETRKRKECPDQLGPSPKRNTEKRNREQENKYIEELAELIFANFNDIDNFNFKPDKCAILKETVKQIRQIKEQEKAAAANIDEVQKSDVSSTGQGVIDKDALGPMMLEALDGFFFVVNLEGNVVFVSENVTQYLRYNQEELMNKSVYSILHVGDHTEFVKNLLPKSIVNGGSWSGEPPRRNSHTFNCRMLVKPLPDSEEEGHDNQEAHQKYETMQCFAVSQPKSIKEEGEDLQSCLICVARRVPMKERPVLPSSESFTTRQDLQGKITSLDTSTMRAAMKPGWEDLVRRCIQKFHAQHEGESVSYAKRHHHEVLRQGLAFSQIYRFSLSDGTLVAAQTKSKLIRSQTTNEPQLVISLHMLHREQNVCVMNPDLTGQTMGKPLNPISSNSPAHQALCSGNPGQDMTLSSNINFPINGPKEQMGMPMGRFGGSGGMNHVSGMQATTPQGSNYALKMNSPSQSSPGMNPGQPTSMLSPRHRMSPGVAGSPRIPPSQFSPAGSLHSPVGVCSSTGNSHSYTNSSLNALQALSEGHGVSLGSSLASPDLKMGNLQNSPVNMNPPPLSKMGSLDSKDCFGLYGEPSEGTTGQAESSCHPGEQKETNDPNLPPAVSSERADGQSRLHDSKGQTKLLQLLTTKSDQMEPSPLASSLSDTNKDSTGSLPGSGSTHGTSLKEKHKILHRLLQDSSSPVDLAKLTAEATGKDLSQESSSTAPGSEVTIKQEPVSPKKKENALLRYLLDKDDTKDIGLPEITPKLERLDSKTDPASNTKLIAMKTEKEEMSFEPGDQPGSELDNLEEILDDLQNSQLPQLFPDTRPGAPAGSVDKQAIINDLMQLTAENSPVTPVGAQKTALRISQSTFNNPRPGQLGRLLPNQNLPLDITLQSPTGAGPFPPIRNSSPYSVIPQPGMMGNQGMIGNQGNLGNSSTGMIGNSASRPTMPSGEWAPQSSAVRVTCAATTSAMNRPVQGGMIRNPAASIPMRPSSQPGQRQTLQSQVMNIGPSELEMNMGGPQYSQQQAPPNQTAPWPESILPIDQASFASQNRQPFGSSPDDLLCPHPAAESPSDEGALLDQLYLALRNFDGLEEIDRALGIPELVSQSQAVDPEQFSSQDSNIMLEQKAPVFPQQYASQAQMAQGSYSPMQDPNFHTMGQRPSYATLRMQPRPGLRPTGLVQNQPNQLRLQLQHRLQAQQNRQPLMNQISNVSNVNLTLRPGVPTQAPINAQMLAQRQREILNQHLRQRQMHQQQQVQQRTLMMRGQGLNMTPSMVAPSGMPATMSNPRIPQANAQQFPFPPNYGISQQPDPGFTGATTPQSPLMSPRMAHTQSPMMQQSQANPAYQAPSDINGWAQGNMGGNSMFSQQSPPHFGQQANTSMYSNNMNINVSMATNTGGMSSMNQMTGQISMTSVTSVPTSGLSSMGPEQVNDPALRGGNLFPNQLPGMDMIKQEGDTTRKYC", "assay": "SRC2 coactivator transcriptional activity inhibitors, confirmation, cell-based, luminescence, HEK293, triplicate (AID 652008);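 further: 0% = DMSO-treated cells and 100% = Gossypol at 36 µM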", "details": "HEK293 GAL4-SRC2 luciferase reporter, at 8.9 µM, stronger effect = higher value", "values": [{"smiles": "Cc1nc(SCc2cccc(C(=O)O)c2)nc2c1CCCC2", "inhibition": "56.6% (active)"}, {"smiles": "Cn1c(=O)c2[nH]c(CCCc3ccc([N+](=O)[O-])cc3)nc2n(C)c1=O", "inhibition": "5.32%"}, {"smiles": "Cc1ccc(C)c(OCc2ccc(C(=O)Nc3ccc([N+](=O)[O-])cn3)o2)c1", "inhibition": "35.9%"}, {"smiles": "CC(=O)O[C@@H]1C[C@H]2C(C)(C)C(=O)C=C[C@]2(C)[C@H]2CC[C@@]3(C)[C@H](c4ccoc4)OC(=O)[C@H]4O[C@]43[C@@]21C", "inhibition": "27%"}, {"smiles": "Nc1ccc(Oc2ccc3c(c2)C(=O)N(CC2CCCO2)C3=O)cc1", "note": "(stereo not drawn)", "inhibition": "52.8% (active)"}, {"smiles": "CCOc1ccc(-c2cc(CCCC(=O)NCCc3ccccc3)no2)cc1", "inhibition": "44.9%"}, {"smiles": "COc1ccccc1-c1cn[nH]c1-c1ccc(O)cc1O", "inhibition": "11.9%"}, {"smiles": "O=C(NC(=S)Nc1cccc2cc(O)ccc12)c1ccccc1Br", "inhibition": "-14.4%"}, {"smiles": "CCN(CC)c1ccc(NC(=O)CCCCC(=O)Nc2ccc(N(CC)CC)cc2)cc1", "inhibition": "48.3% (active)"}, {"smiles": "Cc1cc(C2=NNC(=NC3CC3)SC2)c(C)n1-c1ccccc1", "inhibition": "96.4% (active)"}, {"smiles": "Cc1nc(S(=O)(=O)N(C)c2ccccc2)c(C#N)c(C)c1Cl", "inhibition": "40.9%"}, {"smiles": "Cc1nc2cc(-c3ccccc3)sc2c(=O)n1N", "inhibition": "45%"}, {"smiles": "CCCOc1ccc(C(=O)C(CN2CCOCC2)c2ccccc2)cc1", "note": "(stereo not drawn)", "inhibition": "53.9% (active)"}, {"smiles": "COc1ccc(N2CCN(C(=O)CCCCCn3c(=S)[nH]c4ccc(N5CCOCC5)cc4c3=O)CC2)cc1", "inhibition": "-4.46%"}, {"smiles": "O=C1NC(c2ccccc2)Cc2ccncc21", "note": "(stereo not drawn)", "inhibition": "-28.4%"}, {"smiles": "COc1ccc2ccc(O)c(CN3CCN(S(=O)(=O)c4cccc(C(F)(F)F)c4)CC3)c2c1", "inhibition": "-14%"}, {"smiles": "CCC(NC(=O)CCc1c(C)c2cc3c4c(oc3cc2oc1=O)CCCC4)C(=O)O", "note": "(stereo not drawn)", "inhibition": "70.3% (active)"}, {"smiles": "COc1ccc(-c2nnn(CC(=O)N(Cc3cccs3)C(C)C(=O)NCCC(C)C)n2)cc1OC", "note": "(stereo not drawn)", "inhibition": "9.41%"}, {"smiles": "Cc1c(CCC(=O)N[C@@H](CCCNC(N)=O)C(=O)O)c(=O)oc2cc3oc4c(c3cc12)CCCC4", "inhibition": "57.7% (active)"}, {"smiles": "N#Cc1ccc(-c2ccc(OCC(=O)Nc3cccnc3)cc2)cc1", "inhibition": "52.6% (active)"}, {"smiles": "COc1ccc(-c2ncncc2-c2csc(C)n2)c(O)c1", "inhibition": "-21.2%"}, {"smiles": "Cc1cccc(C(=O)N2CCC(Cc3ccccc3)CC2)c1[N+](=O)[O-]", "inhibition": "38.3%"}, {"smiles": "Oc1ccc(N=Nc2ccc3c(c2)OCCO3)c2ncccc12", "inhibition": "13.6%"}, {"smiles": "COc1cccc(C(=O)c2sc(NC(C)C)nc2N)c1", "inhibition": "57.2% (active)"}, {"smiles": "CCOC(=O)CCC(=O)c1c(C)oc2ccc(OC)cc12", "inhibition": "-15%"}, {"smiles": "NC(=O)CC(NC(=O)c1ccc(Br)cc1)c1ccc(N2CCCCCC2)c([N+](=O)[O-])c1", "note": "(stereo not drawn)", "inhibition": "23.3%"}, {"smiles": "Cc1cc(Br)ccc1NC(=O)CN(C)C(=O)C1CCN(c2ncnc3sc(C)c(C)c23)CC1", "inhibition": "23%"}, {"smiles": "Cc1ccc(-n2c(C)c([N+](=O)[O-])c3ccc(O)cc32)cc1", "inhibition": "47.5% (active)"}, {"smiles": "CC(C)(C)c1ccc(-c2noc(CCC(=O)NCC3CCCO3)n2)cc1", "note": "(stereo not drawn)", "inhibition": "67.2% (active)"}, {"smiles": "CCn1c(Cl)c(C=O)s/c1=N\\S(=O)(=O)c1ccccc1", "inhibition": "16%"}, {"smiles": "O=S(=O)(C/C(=C/CO)S(=O)(=O)c1ccccc1)c1ccccc1", "inhibition": "67% (active)"}, {"smiles": "CCCCC(NC(=O)CCc1c(C)c2cc3c4c(oc3c(C)c2oc1=O)CCCC4)C(=O)O", "note": "(stereo not drawn)", "inhibition": "29.4%"}, {"smiles": "Cc1ccc(-c2noc(CCCC(=O)NC3CCCC3)n2)cc1", "inhibition": "42.4%"}, {"smiles": "CCOC(=O)Cc1csc(N/N=C/c2ccc(C(F)(F)F)cc2)n1", "inhibition": "44.6%"}, {"smiles": "COc1cc(OC)cc(C(=O)NCC2CCN(C(=O)C(=O)c3cccs3)CC2)c1", "inhibition": "18%"}, {"smiles": "Cc1ccc(CS(=O)(=O)c2ncc(Cl)c(C(=O)Nc3nnc(C(C)C)s3)n2)cc1", "inhibition": "51.9% (active)"}, {"smiles": "Cc1ccc(C(=O)NCc2cccc(C(F)(F)F)c2)cc1S(=O)(=O)N1CCCCC1", "inhibition": "-8.4%"}, {"smiles": "CC(=O)Nc1ccc(NC(=O)c2cc(=O)c3ccccc3o2)cc1", "inhibition": "-8.33%"}, {"smiles": "CN1Cc2sc(NC(=S)NC(=O)c3ccccc3)c(C#N)c2CC1(C)C", "inhibition": "58.2% (active)"}]}]}
